The campaign covered roughly 1,200 compounds. About 170 (14%) were called active. How the calls were made is not given here. These entries were drawn from the full list. Potency and affinity values are given separately.
Assay: E. coli Tat export inhibitors, dose response, cherry-pick, set 2, plate reader (AID 504941)
Settings: E. coli Tat transport reporter; series mostly up to 38 µM

outcome, inactive:
Cc1ccc(C(=O)CN2/C(=C(\O)c3ccccc3)C(=O)c3ccccc3S2(=O)=O)c(C)c1, CC(=O)c1c(C)[nH]c(C(=O)Nc2ccccc2N2CCOCC2)c1C, COc1cccc(C(=O)NCCS(=O)(=O)NCc2ccccn2)c1, Clc1ccccc1-c1nn2c(-c3ccncc3)nnc2s1, O=C(O)CN1C(=O)CC(Cc2ccc(Cl)cc2)C1=O (stereo not drawn), Cc1c(N2C(=O)c3cccc4cccc(c34)C2=O)c(=O)n(-c2ccccc2)n1C, CCOC(=O)c1c2c3c(c(Cl)ccc3[nH]c1=O)C(=O)c1ccccc1-2, CCOC(=O)c1ccccc1-n1nnnc1C, CCCCN1CC(COCc2ccccc2)Oc2cccc(N3CCCC3)c2S1(=O)=O (stereo not drawn), CC(=O)Nc1cccc(Oc2nc(C(F)(F)F)nc3ccccc23)c1, COc1ccc(NS(=O)(=O)c2cc(NC(=O)CCc3ccc(OC)c(OC)c3)ccc2N2CCOCC2)cc1, O=C(CNC1CCCCC1)Nc1cc(S(=O)(=O)N2CCOCC2)ccc1Cl, O=C(CNC1CCCCCC1)Nc1ccccc1N1CCCCC1, COC(c1ccccc1)c1nnc(CCC(=O)N(C)C(C2CC2)C2CC2)o1 (stereo not drawn), CCOC(=O)C1(Cc2cccc(F)c2)CCN(C2CCOCC2)CC1, COc1ccc(/C=N/Nc2ccccn2)cc1O, C(=N\n1cncn1)/c1ccc(N2CCOCC2)cc1, CC(NC(=O)c1ccc([N+](=O)[O-])cc1[N+](=O)[O-])c1ccc(-c2ccccc2)cc1 (stereo not drawn), CCOc1ccc(NC(=O)c2ccc(NC(=O)COC(=O)Cc3ccc(OC)cc3)cc2)cc1, Cc1ccc(-n2nnnc2SCC(=O)Nc2ccc3c(c2)OCCO3)cc1C, COC(=O)c1ccc(OC(=O)c2nn(C)cc2Cl)c(OC)c1, Cn1ncc(Cl)c1C(=O)NCc1ccc(Cl)cc1, O=C(Cc1ccccc1Cl)c1ccccc1, CCN(Cc1ccccc1)S(=O)(=O)c1c[nH]c(C(=O)OC)c1, O=C(O)Cn1cc(C(=S)N2CCOCC2)c2ccccc21, CCCCc1ccc(N=N/C(C(=O)Nc2ccc(NC(C)=O)cc2OC)=C(/C)O)cc1, CC(=O)NC(Cc1ccc(F)c(F)c1)C(=O)NC1CCN(c2c(Cc3ccccc3)c(C)nc3ncnn23)CC1 (stereo not drawn), O=C1CC(c2cc(-c3ccccc3)no2)C1, CNC(=O)CNC(=O)Nc1ccc(C)cc1, CCN(C[C@H]1N[C@@](Cc2ccccc2)(C(=O)OC)[C@H]2C(=O)N(C)C(=O)[C@@H]12)C(C)=O, Cn1cc(CN2CCC(CO)(CCCc3ccccc3)CC2)c(-c2ccccc2)n1, Cc1ccc(NC(=O)c2ccc(Oc3ncccn3)cc2)cc1, Cc1cc(=O)[nH]c(SCC(=O)NCc2ccc3c(c2)OCO3)n1, CC(C)C(=O)Nc1ccc(Nc2ccccc2)cc1, CCCCOc1ccc(NC(=O)c2cc(F)c(F)cc2Cl)cc1, O=C(Cn1nc(C(=O)O)c2ccccc2c1=O)NCc1ccco1, O=C(NCCc1ccccc1)c1n[nH]c2ccccc12, CCc1ccc(C(C(=O)NC2CCCC2)N(CCOC)C(=O)CCC(=O)Nc2cc(C)on2)cc1 (stereo not drawn), Cc1nc(SCc2ccc(C(=O)O)cc2)c2c(C)c(C)sc2n1, CN(C)CCCNC(=O)C(=O)NCC1CCCO1 (stereo not drawn), CCO[C@@H]1OC(C(=O)O)=C[C@H](C)[C@H]1CCCO, CC(=O)Oc1ccc(C(=O)Cc2ccccn2)c(O)c1, CC(C)[C@@H](C(=O)N1CCNCC1)n1cc(CCO)nn1, CCOC(=O)c1cnn(-c2cc(C)c3ccccc3n2)c1N, NS(=O)(=O)c1ccc(CCNc2nc(C(F)(F)F)nc3ccccc23)cc1, CCSC(=O)NC12CC3CC(CC(C3)C1)C2, Cc1ccc(C)n1-c1ccc(-c2ccnc(N)n2)cc1, O=[N+]([O-])c1cccc(N(CC(O)CN2CCCCC2)S(=O)(=O)c2ccccc2)c1 (stereo not drawn), C#CC(C)(CC)NC(=O)c1cc2cccc(CC=C)c2oc1=O (stereo not drawn), COc1ccc(S(=O)(=O)N2CCC(C(N)=O)CC2)cc1, CCOC(=O)c1c(NC(=O)CSc2n[nH]c(CNc3ccccc3)n2)sc(C)c1C, C=CCN1C=C2C(=O)C(C)(OC(=O)c3ccc(OC)cc3)C(=O)C(c3ccco3)=C2C=C1CCCC (stereo not drawn), O=C(O)c1cccc(NC(=O)c2ccccc2)c1, CC(C)N(c1ccccc1)c1ccc(NC(=O)COC(=O)CCN2C(=O)c3cccc([N+](=O)[O-])c3C2=O)cc1, O=C(CSc1cn(CCNC(=O)c2c(F)cccc2F)c2ccccc12)NCC1CCCO1 (stereo not drawn), O=C(CSc1ncnc2c1nnn2Cc1ccccc1F)NCC1CCCO1 (stereo not drawn), Cc1ccccc1OCC(=O)Nc1ccc(S(=O)(=O)Nc2onc(C)c2C)cc1, O=C(/C=C/Nc1ccccc1Br)c1ccccn1, CC1(C)CC(NC(=O)c2ccc(-c3ccc([N+](=O)[O-])cc3)o2)CC(C)(C)N1, Cc1ccc(NC(=S)NC(=O)c2ccc(F)cc2)cc1S(=O)(=O)Nc1ccccc1Cl, C[C@H]1CN([C@@H](C)CO)C(=O)c2cccc(NS(=O)(=O)c3ccc(F)cc3)c2O[C@H]1CN(C)Cc1ccc(Cl)c(Cl)c1, COC(C(=O)Nc1ccnn1C1CCN(C(=O)c2ccc(C=O)cc2)CC1)c1ccccc1 (stereo not drawn), Cc1ccc(NC(=O)c2cccs2)cc1S(=O)(=O)Nc1cccc(Cl)c1, Cc1ccccc1-n1c(SCC(=O)N2CCOCC2)nc(O)c(Cc2ccccc2)c1=O, COCCn1c(=NC(=O)c2ccc3c(c2)OCCO3)sc2cc(S(N)(=O)=O)ccc21, CN1CCc2c(sc3nc(SCC(=O)N4CCOCC4)nc(N)c23)C1, COC(=O)C1(S(=O)(=O)C2(C(=O)OC)CCCC2)CCCC1, Cc1ccc(NCc2nnc3n2CCCCC3)c(C)c1

Reference: PubChem BioAssay AID504941 (Broad Institute, 2011)
